# Data: PubChem BioAssay (NCATS)
# Records with an inconclusive call do not appear. Calls of active or inactive are those of the source. Calls follow the shape of the dose curve; as a rule, active = well fitted curve in the direction sought with a large enough effect in the signal ratio, with a control signal flat (not every such curve was filed as active); inconclusive = small, poorly fitted or top-dose-only effect, or effect the other way, or a change in a side signal; inactive = no such curve, though single readings can be large or run the other way; the % refers to the signal ratio.
# Target: Peroxisome proliferator-activated receptor gamma (Homo sapiens) (UniProt P37231)
# Sequence (P37231 whole entry, looked up): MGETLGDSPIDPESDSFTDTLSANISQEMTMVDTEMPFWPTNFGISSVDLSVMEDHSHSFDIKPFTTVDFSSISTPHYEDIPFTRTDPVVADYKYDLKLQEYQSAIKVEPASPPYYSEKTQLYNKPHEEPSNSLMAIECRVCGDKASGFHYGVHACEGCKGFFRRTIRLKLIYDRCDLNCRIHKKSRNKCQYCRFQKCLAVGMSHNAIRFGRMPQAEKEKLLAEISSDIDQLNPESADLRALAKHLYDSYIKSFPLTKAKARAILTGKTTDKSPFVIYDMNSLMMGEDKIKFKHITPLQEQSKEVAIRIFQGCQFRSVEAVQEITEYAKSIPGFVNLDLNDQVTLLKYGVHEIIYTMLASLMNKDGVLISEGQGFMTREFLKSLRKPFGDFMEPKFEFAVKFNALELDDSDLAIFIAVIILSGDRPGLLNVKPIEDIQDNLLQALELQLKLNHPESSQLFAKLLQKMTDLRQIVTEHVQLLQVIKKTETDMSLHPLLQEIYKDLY
# Assay: qHTS assay for small molecule agonists of peroxisome proliferator-activated receptor gamma signaling (AID 588536)
# Settings: HEK293 PPARg-UAS-bla, beta-lactamase ratio, 16 h, percent of rosiglitazone response, DMSO as zero; series mostly up to 76.7 µM; activation: at the top concentration
# Text: NIH Chemical Genomics Center [NCGC] U.S. Environmental Protection Agency [EPA] National Institutes of Environmental Health Sciences [NIEHS] National Toxicology Program [NTP] NCGC Assay Overview The Peroxisome proliferator-activated receptors (PPARs) are lipid-activated transcription factors of the nuclear receptor superfamily with three distinct subtypes namely PPAR alpha, PPAR delta (also called PPAR beta) and PPAR gamma. All these subtypes heterodimerizes with Retinoid X receptor (RXR) and these heterodimers regulate transcription of various genes. PPAR-gamma (glitazone receptor) agonists have been used in the treatment of type 2 diabetes and dyslipidaemia. It is involved in the regulation of glucose and lipid metabolism. PPAR-gamma activates certain genes like Paraoxonase 1 which is responsible for hydrolyzing organophosphates. PPAR-gamma agonists may also be therapeutically important in the treatment of coronary artery disease, obesity and cancer and atherosclerosis.
# NCGC Assay Protocol Summary Using a beta-lactamase reporter-gene under control of Peroxisome Proliferator-Activated-gamma (PPAR-gamma) response element, a cell-based assay [GeneBLAzer PPAR-gamma-UAS-bla assay developed by Invitrogen] was used to measure PPAR-gamma ligands signaling. GeneBLAzer PPAR-gamma-UAS-bla-HEK293 cells were used with assay medium containing 1% charcoal/dextran treated FBS. The assay was performed in clear bottom black Greiner 1536-well plates. Rosiglitazone was used in the screen as the positive control. Library compounds were measured for their ability to stimulate the reporter gene activity. Compounds were screened in a titration series in 1536-well format. The fluorescence intensity (405 nm excitation, 460/530 nm emission) was measured using an EnVision plate reader. Data was normalized relative to Rosiglitazone control (2 uM, 100%), and DMSO only wells (basal, 0%). Concentration-response titration points for each compound were fitted to the Hill equation yielding concentrations of half-maximal stimulation (EC50) and maximal response (efficacy) values. qHTS protocol for PPAR-gamma beta-lactamase assay in agonist mode [Step] [Parameter] [Value] [Description] 1. Reagent; 6 uL; 3000 cells/well 2. Incubation; 37 C for 6 - 6.5 hrs 3. Compounds; 23 nL; 0.59 nM to 92 uM 4. Controls (Rosiglitazone); 23 nL, - One column with dose response, start 19 uM, 1:3 dilutions in duplicates - Final concentrations of 2 uM and 0.5 uM in two columns 5. Incubation; 37 C for 16 hrs 6. Detection reagent; 1 uL of CCF4-dye 7. Incubation; RT for 2 hrs 8. Detection; Fluorescence; Envision plate reader
row,Structure (SMILES),activation
1,CC(COCC(C)OC(=O)c1ccccc1)OC(=O)c1ccccc1 (stereo not given),1.84% (inactive)
2,CCCCOCCOCCOCCO,-2.52% (inactive)
3,O=C1CCCC/C=C/CCCCCCCCCO1,3.17% (inactive)
4,CC1=CC2C3CC(C=C3C)C2C1 (stereo not given),-3.42% (inactive)
5,O=C(OCC1CCC2OC2C1)C1CCC2OC2C1 (stereo not given),3.16% (inactive)
6,C=C(C)C(=O)OCC[N+](C)(C)C,-5.66% (inactive)
7,CC(C)Cc1c(C(=O)O)c(C(F)F)nc(C(F)(F)F)c1C1=NCCS1,-1.27% (inactive)
8,CCC(O)OCCCOC (stereo not given),-4.91% (inactive)
9,CCCCNS(=O)(=O)c1ccccc1,7.59% (inactive)
10,C=Cc1ccccc1Br,-1.09% (inactive)
11,O=c1oc(=O)c2cc3c(=O)oc(=O)c3cc12,-4.53% (inactive)
12,CC(=O)CC(=O)Nc1ccccc1C,-7.78% (inactive)
13,COc1ccccc1NC(=O)CC(C)=O,-6.74% (inactive)
14,CC/C=C\CCOC(=O)c1ccccc1O,-0.658% (inactive)
15,O=C=NCCCCCCN=C=O,-2.91% (inactive)
16,CCCCCCCCCCCCCCN,-5.62% (inactive)
17,COC(=O)CSc1cc(N=c2sc(=O)n3n2CCCC3)c(F)cc1Cl,10.4% (inactive)
18,c1ccc(OCCOc2ccccc2)cc1,-5.7% (inactive)
19,C[Si]1(C)O[Si](C)(C)O[Si](C)(C)O[Si](C)(C)O[Si](C)(C)O1,0.143% (inactive)
20,CCCCCCCCCCCCN,-1.01% (inactive)

row,Structure (SMILES),activation
1,Cc1ccc(N)c(S(=O)(=O)O)c1,-2% (inactive)
2,CCC/C(=N\OCC)C1=C(O)CC(O)(CC(C)S(=O)(=O)CC)CC1=O (stereo not given),1.59% (inactive)
3,C=Cc1ccc(P(c2ccccc2)c2ccccc2)cc1,-3.31% (inactive)
4,BrC1CCC(Br)C(Br)CCC(Br)C(Br)CCC1Br (stereo not given),0.0302% (inactive)
5,C[C@]12CCC(=O)C=C1CC[C@@H]1[C@@H]2[C@@H](O)C[C@]2(C=O)[C@@H](C(=O)CO)CC[C@@H]12,5.26% (inactive)
6,O=c1[nH]c(=O)c2[nH]cnc2[nH]1,-0.619% (inactive)
7,O=C(OCCOCCOC(=O)c1ccccc1)c1ccccc1,1.46% (inactive)
8,CCCCC(CC)COC(=O)/C=C\C(=O)OCC(CC)CCCC (stereo not given),-14.4% (inactive)
9,O=[N+]([O-])C(CO)(CO)CO,-2.97% (inactive)
10,CCCCCCOCCOCCO,5.91% (inactive)
11,c1ccc(B(c2ccccc2)c2ccccc2)cc1,-7.26% (inactive)
12,Cc1c(Cl)cccc1Cl,-3.13% (inactive)
13,Cn1c(=O)[nH]c(=O)n(C2CCCCC2)c1=O,3.99% (inactive)
14,CCCCC(CC)COC(C)=O (stereo not given),-4.29% (inactive)
15,CCCCCCCCCc1ccccc1,-6.11% (inactive)
16,CCCOC(=O)NCCCN(C)C,-2.71% (inactive)
17,CC(C)(C)c1n[nH]c(=O)n(N)c1=O,0.169% (inactive)
18,CC(C)(C)c1cccc(C(C)(C)C)c1O,1.48% (inactive)
19,CC(C)=CCC/C(C)=C\CO,1.32% (inactive)
20,CCCCN(CCCC)CCCCCCN(CCCC)CCCC,-4.4% (inactive)
